A number with no mark means an inactive call. Inconclusive results are not listed. Activity calls are given as the source filed them. Calls come from the whole dose curve; as a rule, active = well fitted curve in the direction sought with a large enough effect; inconclusive = small, poorly fitted or top-dose-only effect, or another doubt; inactive = no such curve, though single readings can be large; an effect the other way counts as inactive or inconclusive.

The target of assay [1] is Glutathione peroxidase 1 (Homo sapiens) (UniProt P07203). The experiment in a line: Primary qHTS Assay for Inhibitors of Recombinant Selenoprotein Glutathione Peroxidase 1 (GPX1) (AID 1845191). For activity, negative = inhibition: % is set by controls: 0 for no effect and ±100 for the full control effect. Note: nearly all actives have a fitted effect of over 65% in size. A digest of the protocol: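 GR-coupled readout: NADPH consumption tracked by fluorescence, ex 340/em 450 nm, at t=0 and after 15 min at RT. Final mix 10 nM GPX1, 1 mM GSH, 0.5 mM CHP, 0.5 mM NADPH, 100 nM GR, 0.01% BSA, following 30 min enzyme–compound preincubation.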
A general note: qHTS replaces the single test concentration by a dilution series.

Assay [2] deals with Phospholipid hydroperoxide glutathione peroxidase GPX4 (Homo sapiens) (UniProt P36969). The experiment in a line: Primary qHTS Assay for Inhibitors of Recombinant Selenoprotein Glutathione Peroxidase 4 (GPX4) (AID 1845192). For activity change, negative = inhibition: series mostly up to about 50 µM; % is set by controls: 0 for no effect and ±100 for the full control effect. Note: nearly all actives have a fitted effect of over 65% in size. Summed up:
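Steps: GPX4 plus compound, 30 min RT; add GR/GSH/NADPH master mix; start with cumene hydroperoxide; read 340/450 nm fluorescence at 0 and 15 min. Finals were 200 nM GPX4, 1 mM GSH, 0.5 mM CHP, 0.5 mM NADPH, 100 nM GR.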

Assay [3] addresses Luciferin 4-monooxygenase (Photinus pyralis) (UniProt P08659). The experiment in a line: Primary firefly luciferase (FLuc) qHTS assay for identification of artifact compounds. (AID 1845220).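 For activity change, negative = inhibition: series mostly up to about 54 µM; plate controls were DMSO vehicle for no effect and no enzyme for full effect.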 Note: nearly all actives have a fitted effect of over 60% in size. A digest of the protocol: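 Enzymatic FLuc inhibition assay: compounds pre-exposed to luciferin/ATP (10 uM each) for 15 min, then purified P. pyralis enzyme at 10 nM added. Read-out: luminescence at 5 min.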

The nature of assay [4]: Primary fluorescence-based thiol-reactive (MSTI) qHTS assay for identification of artifact compounds. (AID 1845221).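 For activity change, negative = thiol reactive: series mostly up to about 54 µM; thiol-reactive compounds lower the probe fluorescence signal.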 Note: nearly all actives have a fitted effect of over 65% in size. Note: potency is the fitted concentration of half-maximal effect. Summed up:
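MSTI probe at 4 uM final in 2% DMSO/PBS pH 7.4; compounds, 1 h at room temperature in dark. Fluorescence Ex/Em 525/598 nm, normalised to Acetyl-MSTI and MSTI, fitted to 4-parameter Hill.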

Assay [5] concerns Nanoluciferase (engineered Oplophorus gracilirostris luciferase). The experiment in a line: Primary Nanoluciferase (NLuc) qHTS assay for identification of artifact compounds. (AID 1845222).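 Note: NLuc secreted into diluted conditioned medium of S16 cells; series mostly up to about 54 µM; 0% = DMSO and -100% = no enzyme.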 Summed up: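 S16 cell supernatant NLuc, 1:55; cpds qHTS; 15 min RT dark; Nano-Glo substrate 1:100, 5 min; luminescence; Hill fit of % inhibition.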
Assay [6] can be described thus: Primary redox qHTS assay for identification of artifact compounds. (AID 1845223).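 Note: 0% = DMSO and 100% = reference compound.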 A digest of the protocol: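 Redox-cycling detection via DTT (250 uM final) oxidation coupled to Amplex Red (25 uM)/HRP (250 mU/mL) in HBSS. 15 min preincubation plus 30 min after DTT, room temperature. Ex/Em 525/598 nm; 4-parameter Hill fit against DMSO and 10 uM DA3003.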

Chain of Glutathione peroxidase 1 (Homo sapiens) (P07203 whole entry, looked up): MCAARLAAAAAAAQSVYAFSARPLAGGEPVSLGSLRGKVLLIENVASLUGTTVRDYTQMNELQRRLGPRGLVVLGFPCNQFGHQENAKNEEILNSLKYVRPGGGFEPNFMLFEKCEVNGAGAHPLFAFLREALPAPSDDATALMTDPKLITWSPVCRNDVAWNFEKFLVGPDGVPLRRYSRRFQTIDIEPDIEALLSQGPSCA
Chain of Phospholipid hydroperoxide glutathione peroxidase GPX4 (Homo sapiens) (P36969 whole entry, looked up): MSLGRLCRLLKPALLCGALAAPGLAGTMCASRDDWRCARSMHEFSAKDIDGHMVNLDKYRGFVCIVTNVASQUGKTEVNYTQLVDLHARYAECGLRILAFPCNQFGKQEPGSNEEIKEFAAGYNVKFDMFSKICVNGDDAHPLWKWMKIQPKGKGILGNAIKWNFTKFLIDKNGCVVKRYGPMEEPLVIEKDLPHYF

With `C/C1=C\[C@@H](C)C[C@@H](C)[C@@H](Cc2cnco2)OC(=O)/C(C)=C/[C@@H](C)C[C@@H](C)[C@@H](Cc2cnco2)OC1=O`, the Potency entry in assay [1], in assay [2], in assay [3], in assay [4], in assay [5] and in assay [6] was “inactive” each time.
Consider `CC(C)c1c(O)ccc2c1CC[C@H]1C(C)(C)CCC[C@]21C`, for which the Potency result in assay [1], in assay [2], in assay [3], in assay [4], in assay [5] and in assay [6] was “inactive” each time.
Turning to `FC(F)(F)c1ccc(/C=C/c2nc(COc3ccc(CCCCn4ccnn4)cc3)co2)cc1`, the Potency entry in assay [1], in assay [2], in assay [3], in assay [4], in assay [5] and in assay [6] was “inactive” each time.
With `CCNc1nc(Nc2cc(F)c(C(=O)N3CCOCC3)cc2OC)ncc1C(F)(F)F`, the Potency result in assay [1], in assay [2], in assay [3], in assay [4], in assay [5] and in assay [6] was “inactive” in each case.
As for `C=C1C(=O)O[C@@H]2[C@H]1CC[C@H](C)[C@]1(CCC(=O)O1)C2(C)O` (some centres undefined), the Potency entry in assay [1], in assay [2], in assay [3], in assay [4], in assay [5] and in assay [6] was “inactive” each time.
For the compound `O=C(NC1CCC1)c1ccc(C#Cc2cccc(F)c2)nc1`, the Potency entry in assay [1], in assay [2], in assay [3], in assay [4], in assay [5] and in assay [6] was “inactive” throughout.
Turning to `Cn1ncc2cc(-c3cnc(N)c(Cl)c3N3CCC4(CCNC4=O)CC3)ccc21`, the Potency entry in assay [1], in assay [2], in assay [3], in assay [4], in assay [5] and in assay [6] was “inactive” throughout.
Take `CCNC(=O)N1CCCN(c2ccc(C(=O)NCCc3ccc(Cl)cc3Cl)cc2NC(=O)c2cccc(Cl)c2)CC1`: the Potency result in assay [1], in assay [2], in assay [3], in assay [4], in assay [5] and in assay [6] was “inactive” each time.
With `COc1cc(O)c2c(c1)C1OC1C[C@H](O)[C@H](O)C(=O)/C=C\C[C@H](C)OC2=O` (some centres undefined), the Potency entry in assay [1], in assay [2], in assay [3], in assay [4], in assay [5] and in assay [6] was “inactive” throughout.
For `C/C=C/C1=CC2=C(CO1)C(=O)C(C)(OC(=O)c1c(C)cc(O)cc1OC)C(O)C2` (centres undefined), the Potency entry in assay [1], in assay [2], in assay [3], in assay [4], in assay [5] and in assay [6] was “inactive” in each case.
As to `C[C@H](Oc1cc(-n2cnc3ccc(CN4CCN(C)CC4)cc32)sc1C(N)=O)c1ccccc1C(F)(F)F`, the Potency result in assay [1], in assay [2], in assay [3], in assay [4], in assay [5] and in assay [6] was “inactive” each time.
In the case of `O=C(Nc1ccn(Cc2ccc(O)cc2C(F)(F)F)n1)c1c(F)cccc1F`, the Potency entry in assay [1], in assay [2], in assay [3], in assay [4], in assay [5] and in assay [6] was “inactive” in each case.
Consider `O[C@@](Cc1ncc(CC2(C(F)(F)F)CC2)[nH]1)(c1ccc(-n2cccn2)cc1)C(F)(F)F`, for which the Potency entry in assay [1], in assay [2], in assay [3], in assay [4], in assay [5] and in assay [6] was “inactive” throughout.
Regarding `C=C1CC[C@@H]2[C@](C)(CO)[C@H](O)CC[C@@]2(C)[C@@H]1C/C=C1/C(=O)OCC1OC(=O)/C(=C/CO)C(O)C[C@@H]1C(=C)CC[C@@H]2[C@](C)(CO)[C@H](O)CC[C@]21C` (some centres undefined), the Potency entry in assay [1], in assay [2], in assay [3], in assay [4], in assay [5] and in assay [6] was “inactive” each time.
As to `C/C=C(/C)C(=O)OC1CC(C)(C)CC2C3=CCC4C5(C)CCC(O[C@@H]6O[C@H](C(=O)O)[C@@H](O)[C@H](O)[C@H]6O[C@@H]6O[C@H](CO)[C@H](O)[C@H](O[C@@H]7OC[C@H](O)[C@H](O)[C@H]7O[C@@H]7O[C@H](CO)[C@@H](O)[C@H](O)[C@H]7O)[C@H]6O)C(C)(C)C5CCC4(C)C3(C)C(O)C(O)C12CO` (some centres undefined), the activity, negative = inhibition in assay [1] was -3.11% [at 9.52 µM]; in assay [5] it was 4.03% [at 11.6 µM]. For the same compound, the results for the activity change, negative = inhibition in assay [2] and in assay [3] were -1.81% [at 9.73 µM] and 1.87% [at 11.6 µM], respectively. Also, in assay [4], the activity change, negative = thiol reactive was 199% [at 11.5 µM]. Also, the redox activity (% of DA3003) in assay [6] is 15.7% [at 11.5 µM].
For the compound `C[C@H]1CC[C@@]2(OC1)O[C@H]1CC3C4CC[C@H]5C[C@@H](O)CC[C@]5(C)C4=CC(=O)[C@]3(C)[C@H]1[C@@H]2C` (some centres undefined), the Potency result in assay [1], in assay [2], in assay [3], in assay [4], in assay [5] and in assay [6] was “inactive” in each case.
For the compound `CCOC(=O)CCNc1cc(N2CCc3ccccc3CC2)nc(-c2cccnc2)n1`, the Potency result in assay [1], in assay [2], in assay [3], in assay [4], in assay [5] and in assay [6] was “inactive” each time.
For the compound `Nc1nc2c(c(N3CC[C@@H](N)C3)n1)CCCc1ccccc1-2`, the Potency entry in assay [1], in assay [2], in assay [3], in assay [4], in assay [5] and in assay [6] was “inactive” throughout.
As to `C=C(C)C(=O)O[C@H]1[C@H]2C(=C)C(=O)O[C@@H]2/C=C(\CO)CC/C=C(/C=O)[C@@H]1O`, the Potency result in assay [1], in assay [2], in assay [3], in assay [4], in assay [5] and in assay [6] was “inactive” in each case.
On to `C[C@@H](Nc1ncnc2[nH]c(-c3ccc(O)cc3)cc12)c1ccccc1`, for which the Potency result in assay [1], in assay [2], in assay [3], in assay [5] and in assay [6] was “inactive” each time. Also, in assay [4], the Potency is 1.34 µM (active).
`CCOc1cc(C(C)(C)C)ccc1C1=N[C@@](C)(c2ccc(Cl)cc2)[C@@](C)(c2ccc(Cl)cc2)N1C(=O)N1CCN(CC(=O)N2CCOCC2)CC1`: the Potency entry in assay [1], in assay [2], in assay [3], in assay [4], in assay [5] and in assay [6] was “inactive” each time.
As for `O=C1C(Cc2ccc(O)cc2)N2C(=O)CCN(C(=O)NCc3ccccc3)C2CN1Cc1cccc2ccccc12` (centres undefined), the Potency entry in assay [1], in assay [2], in assay [3], in assay [4], in assay [5] and in assay [6] was “inactive” in each case.
As to `CC(C)(C)c1ccc(NC(=O)N2CCN(c3ncccc3Cl)CC2)cc1`, the Potency result in assay [1], in assay [2], in assay [3], in assay [4], in assay [5] and in assay [6] was “inactive” each time.
On to `CC(C)(N)c1ncc(-c2ccc(OC(F)(F)F)cc2)[nH]1`, for which the Potency entry in assay [1], in assay [2], in assay [3], in assay [4], in assay [5] and in assay [6] was “inactive” each time.

(Values after PubChem BioAssay (NCATS).)
